The record followed here is PubChem BioAssay (Tox21).

Test [1] can be described thus: qHTS assay for small molecules that induce genotoxicity in human embryonic kidney cells expressing luciferase-tagged ATAD5 (AID 651632). Also: nearly all actives have a fitted effect of over 15% in size. In a few lines: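 ATAD5-luc HEK293T, 2,000 cells/well; cpd or DMSO pin-transferred; 16 hr, 37C/5% CO2; Amplite 30 min RT; luminescence.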
(In general: Quantitative high-throughput screening tests each substance at several concentrations.)

The nature of test [2]: qHTS assay for small molecule agonists of the p53 signaling pathway - cell viability (AID 651633; calls by dose curve;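 also: p53RE-bla HCT reporter cells with a stable beta-lactamase p53 reporter; series mostly up to about 83 µM; nearly all actives have a fitted effect of over 30% in size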). In a few lines: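 Viability counter-read: CellTiter-Glo luminescence (30 min, room temperature) in the same p53RE-bla plates. These plates had been exposed to compounds for 16 h at 37 C.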
Test [3] can be described thus: qHTS assay for small molecules that induce genotoxicity in human embryonic kidney cells expressing luciferase-tagged ATAD5 - cell viability (AID 651634; calls by dose curve; also: nearly all actives have a fitted effect of over 25% in size; also: potency is read from the fitted curve at half-maximal effect). In a few lines:
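Fluorescence from CellTiter-Fluor, reporting protease activity within live cells, served as the viability read-out. HEK293T cells carrying luciferase-tagged ATAD5 had been treated with compound for 15.5 hr at 37C.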

Test [4] can be described thus: qHTS assay for small molecule disruptors of the mitochondrial membrane potential - cell viability (AID 720634; calls by dose curve; also: nearly all actives have a fitted effect of over 20% in size; also: potency is read from the fitted curve at half-maximal effect). In a few lines: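 Cells: HepG2, 2,000/well, attached overnight. Compound 1 hr, 37 C/5% CO2. +m-MPI dye, +CellTiter-Glo 30 min RT. Readout: luminescence (ATP).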
Test [5] is described as follows: qHTS assay for small molecule disruptors of the mitochondrial membrane potential (AID 720635). Also: potency is read from the fitted curve at half-maximal effect. The essentials: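 Mitochondrial membrane potential tracked with Mito-MPS dye, red aggregates (ex 540/em 590 nm) against green monomers (ex 490/em 535 nm). Compound treatment 1 hr at 37C, dye 30 min in HepG2.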
Test [6] can be described thus: qHTS assay to test for compound auto fluorescence at 590 nm (red) in HepG2 cells (AID 720674). The essentials:
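We screened compounds on adherent HepG2 cells, incubating them for an hour at 37 C in 5% CO2 before reading emission at 590 nm under 540 nm excitation; values reflect equivalence to Rose Bengal sodium fluorescence.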

Test [7] in a line: qHTS assay to test for compound auto fluorescence at 535 nm (green) in HepG2 cells (AID 720675).
A short description of test [8]: qHTS assay to test for compound auto fluorescence at 460 nm (blue) in HEK293 cells (AID 720678). The essentials:
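Intrinsic compound fluorescence is recorded in live HEK293 cultures after overnight incubation at 37C, 5% CO2, using excitation 405 nm and emission 460 nm. Values are referenced to triamterene.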

Test [9] can be described thus: qHTS assay to test for compound auto fluorescence at 590 nm (red) in HEK293 cells (AID 720679). The essentials: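 Red autofluorescence, HEK293 cells: 2,000 cells/well; attach 4-5 hr 37C; add 23 nL cpd or DMSO; incubate o/n 37C 5% CO2; read Ex540/Em590; Rose Bengal sodium reference.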
The nature of test [10]: qHTS assay to test for compound auto fluorescence at 460 nm (blue) in HEK293 cell free culture (AID 720681). In a few lines: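 Blue fluorescence (Ex 405/Em 460 nm, triamterene-equivalent) was read immediately after pin transfer of compound or DMSO into medium (DMEM, 10% FBS) without cells.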
Test [11] is described as follows: qHTS assay to test for compound auto fluorescence at 535 nm (green) in HEK293 cell free culture (AID 720682). The essentials:
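Intrinsic compound fluorescence is measured in culture medium containing 10% FBS, with excitation at 485 nm and detection at 535 nm, referenced to fluorescein.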

Test [12] can be described thus: qHTS assay to test for compound auto fluorescence at 590 nm (red) in HEK293 cell free culture (AID 720683). In a few lines:
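Red-channel autofluorescence of compounds in culture medium (DMEM, 10% FBS), no cells, measured at 540/590 nm. Rose Bengal sodium is the reference fluorophore for equivalence.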

Test [13] can be described thus: qHTS assay to test for compound auto fluorescence at 590 nm (red) in HepG2 cell free culture (AID 720684). In a few lines: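 Plate contents were MEM with 10% FBS plus test compound or DMSO, no cells. Fluorescence was recorded with 540 nm excitation and 590 nm emission.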
Test [14] can be described thus: qHTS assay to test for compound auto fluorescence at 460 nm (blue) in HepG2 cell free culture (AID 720685). In a few lines: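 Compound (23 nL) or DMSO pinned into cell-free MEM with 10% FBS; blue fluorescence read at 405/460 nm excitation/emission, expressed as auto-fluorescence equivalency to triamterene.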
The nature of test [15]: qHTS assay to test for compound auto fluorescence at 535 nm (green) in HepG2 cell free culture (AID 720686).
A short description of test [16]: qHTS assay to test for compound auto fluorescence at 460 nm (blue) in HepG2 cells (AID 720687). The essentials: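 Blue-channel autofluorescence (Ex/Em 405/460 nm, triamterene-equivalent) was measured after 1 hr compound exposure at 37 C, 5% CO2. Cells were HepG2, plated overnight at 37 C in MEM plus 10% FBS.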
In test [17] the target is Glucocorticoid receptor (Homo sapiens) (UniProt P04150). As to the kind of experiment: qHTS assay to identify small molecule agonists of the glucocorticoid receptor (GR) signaling pathway (AID 720691; active = well fitted activation curve with a large enough effect in the signal ratio in the repeat runs, not every such curve was filed as active; the % refers to the signal ratio). In a few lines:
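Fluorescence intensity from LiveBLAzer B/G FRET substrate (2 h, room temperature) reports beta-lactamase expression driven by the glucocorticoid response element in GR-bla HeLa cells after 18 h compound exposure at 37 C.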

For test [18] the target is unchanged. The test is described as follows: qHTS assay to identify small molecule antagonists of the glucocorticoid receptor (GR) signaling pathway (AID 720692; active = well fitted inhibition curve with a large enough effect in the signal ratio in the repeat runs, not every such curve was filed as active; the % refers to the signal ratio). In a few lines: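 HeLa GR-bla cells; cmpd + dex 5 nM final, 18 h 37 C; LiveBLAzer B/G FRET substrate 2 h RT; fluorescence intensity read. Antagonist mode, qHTS.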
The nature of test [19]: qHTS assay to test for compound auto fluorescence at 535 nm (green) in HEK293 cells (AID 720680).

Inconclusive results are not listed. The source made the active and inactive calls. Unless noted, calls follow the shape of the dose curve; as a rule, active = well fitted curve in the direction sought with a large enough effect in the repeat runs; inconclusive = weak or mixed curves; inactive = no such curve, though single readings can be large; an effect the other way counts as inactive or inconclusive.

Chain of Glucocorticoid receptor (Homo sapiens) (P04150 whole entry, looked up): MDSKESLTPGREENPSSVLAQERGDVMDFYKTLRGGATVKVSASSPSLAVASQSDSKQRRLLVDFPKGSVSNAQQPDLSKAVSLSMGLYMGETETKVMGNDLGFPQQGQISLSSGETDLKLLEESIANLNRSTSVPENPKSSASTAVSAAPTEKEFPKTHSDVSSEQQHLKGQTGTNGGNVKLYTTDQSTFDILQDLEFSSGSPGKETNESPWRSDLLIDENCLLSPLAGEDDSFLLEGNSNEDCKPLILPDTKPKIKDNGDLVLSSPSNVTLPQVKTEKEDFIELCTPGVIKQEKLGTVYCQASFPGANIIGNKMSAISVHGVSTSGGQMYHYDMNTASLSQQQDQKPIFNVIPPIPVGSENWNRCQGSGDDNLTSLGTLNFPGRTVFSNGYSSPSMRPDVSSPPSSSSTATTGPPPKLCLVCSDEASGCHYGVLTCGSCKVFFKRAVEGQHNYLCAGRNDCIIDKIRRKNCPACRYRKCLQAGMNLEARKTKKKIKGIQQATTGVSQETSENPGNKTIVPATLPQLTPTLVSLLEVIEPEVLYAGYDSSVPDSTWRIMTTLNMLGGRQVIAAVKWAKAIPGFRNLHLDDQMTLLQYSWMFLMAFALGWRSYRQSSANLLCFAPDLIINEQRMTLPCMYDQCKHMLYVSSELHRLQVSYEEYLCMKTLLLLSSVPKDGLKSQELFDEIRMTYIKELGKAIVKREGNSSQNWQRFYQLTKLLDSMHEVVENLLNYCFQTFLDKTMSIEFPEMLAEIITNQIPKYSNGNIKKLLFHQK

`CCCC1CCC(=O)CC1`: the Potency entry in test [1], in [2], in [3], in test [4], in test [5] and in test [6] was “inactive” in each case. The Potency entry in [7], in [8], in test [9], in test [10], in [11] and in [12] was “inactive” in each case. The Potency entry in [13], in test [14], in [15], in test [16], in test [17] and in test [18] was “inactive” in each case.

Consider `CCO[Si](OCC)(OCC)OCC`, for which the Potency entry in test [1], in [2], in [3], in [4], in [6] and in test [7] was “inactive” each time. In addition, the Potency entry in test [8], in test [9], in test [19], in [10], in test [11] and in test [12] was “inactive” in each case. The Potency entry in test [13], in test [15], in [16], in test [17] and in test [18] was “inactive” each time.

Consider `CCCCCCCCCCCCOC(=O)c1ccc(O)cc1`, for which the Potency result in test [1], in test [2], in [3], in [6], in test [7] and in test [8] was “inactive” throughout. For the same compound, the Potency entry in [9], in [19], in test [10], in [11], in test [12] and in test [13] was “inactive” in each case. The Potency result in test [14], in [15] and in [16] was “inactive” throughout. In [5], the Potency is 3.46 µM (active).

In the case of `C=Cc1cccc(C)c1`, the Potency result in [1], in test [2], in [3], in test [4], in test [6] and in test [7] was “inactive” each time. The Potency entry in test [8], in test [9], in [19], in [10], in [11] and in test [12] was “inactive” throughout. Also, the Potency entry in test [13], in test [14], in test [15], in test [16] and in test [17] was “inactive” throughout.

As to `OCC(F)(F)F`, the Potency entry in test [1], in test [2], in test [3], in test [4], in [6] and in test [7] was “inactive” each time. Also, the Potency result in test [8], in test [9], in [19], in test [10], in test [11] and in [12] was “inactive” in each case. In addition, the Potency result in test [13], in test [15], in test [16], in [17] and in test [18] was “inactive” in each case.

Regarding `COc1ccc2cc1Oc1ccc(cc1)C[C@H]1c3c(cc4c(c3Oc3cc5c(cc3OC)CCN(C)[C@@H]5C2)OCO4)CCN1C`, the Potency entry in test [1], in test [2], in test [4], in test [6], in [7] and in test [8] was “inactive” throughout. Further, the Potency entry in test [9], in test [19], in test [10], in test [11], in test [12] and in test [13] was “inactive” throughout. In addition, the Potency result in test [14], in test [15], in test [16], in test [17] and in test [18] was “inactive” each time. Moreover, the Potency in test [3] was 29.8 µM (active).

For the compound `CC(C)(C)C1CCC(=O)CC1`, the Potency entry in test [1], in [2], in test [3], in test [4], in test [6] and in [7] was “inactive” throughout. For the same compound, the Potency entry in [9], in test [10], in test [11], in test [12], in test [13] and in [14] was “inactive” each time. For the same compound, the Potency result in [15], in test [16] and in test [17] was “inactive” throughout.

Consider `CC1(C)CCC[C@]2(C)[C@H]3CCO[C@]3(C)CC[C@@H]12`, for which the Potency entry in [1], in test [2], in [3], in [4], in [6] and in test [7] was “inactive” throughout. Further, the Potency result in test [8], in [9], in test [10], in [11], in test [12] and in [13] was “inactive” in each case. The Potency entry in [14], in test [15], in [16] and in test [17] was “inactive” throughout.

With `CCn1c2ccccc2c2cc([N+](=O)[O-])ccc21`, the Potency entry in [1], in test [2], in test [3], in [6], in test [7] and in [9] was “inactive” in each case. The Potency entry in [19], in test [10], in test [11], in [12], in [13] and in [14] was “inactive” in each case. The Potency result in [15] and in [16] was “inactive” each time. The Potency in [4] and in test [5] was 30.6 µM (active) throughout.

Turning to `C=CCCC(=O)/C=C/C1C(C)=CCCC1(C)C` (centres undefined), the Potency result in test [1], in test [2], in test [3], in test [4], in test [6] and in test [7] was “inactive” each time. Also, the Potency result in test [9], in [19], in test [10], in test [11], in [12] and in test [13] was “inactive” throughout. Further, the Potency result in test [14], in [15], in [16], in [17] and in test [18] was “inactive” each time. Further, the Potency in test [5] is 61.1 µM (active).

As for `[Cu+]`, the Potency result in test [1], in test [2], in test [3], in [4], in test [6] and in test [7] was “inactive” throughout. The Potency result in [8], in [9], in test [19], in test [10], in test [11] and in test [12] was “inactive” throughout. Also, the Potency entry in test [13], in test [14], in [15] and in test [16] was “inactive” each time.

On to `COC(C)=O`, for which the Potency result in test [1], in test [2], in test [3], in [4], in test [5] and in [6] was “inactive” each time. Further, the Potency entry in test [7], in test [8], in test [9], in test [10], in test [11] and in [12] was “inactive” throughout. For the same compound, the Potency entry in test [13], in test [14], in test [15], in test [16], in test [17] and in [18] was “inactive” each time.

Take `COc1c(C)c2c(c(O)c1C/C=C(\C)CCC(=O)OCCN1CCOCC1)C(=O)OC2`: the Potency result in [1], in [3], in test [4], in [5], in test [6] and in test [7] was “inactive” throughout. For the same compound, the Potency result in test [8], in [9], in test [19], in test [10], in test [11] and in test [12] was “inactive” throughout. The Potency result in test [13], in [14], in test [15], in test [16] and in test [17] was “inactive” each time.
